# Data from the supplement of paper PMC10105736.
# Unmarked numbers belong to inactive results.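 The calls were made as follows: active = MAPPIT score above the 99th percentile of random reference set scores in the same batch; inactive = at or below it.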
# Key:
# Assay in all cases: MAPPIT interaction score (arbitrary units); higher = stronger binary interaction signal, active = hit call of the paper
# CG9676 = conditions: MAPPIT configuration: N-N; pair source set: RRS
# CROT = conditions: MAPPIT configuration: N-N; pair source set: Curagen_high_conf
# CG8292 = conditions: MAPPIT configuration: N-N; pair source set: Curagen_low_conf
# CG8320 = conditions: MAPPIT configuration: N-C; pair source set: screen_4
# CHES-1-like = conditions: MAPPIT configuration: N-C; pair source set: screen_4
# Mf = conditions: MAPPIT configuration: N-C; pair source set: screen_3
# mri = conditions: MAPPIT configuration: N-N; pair source set: screen_1
# CG9106 = conditions: MAPPIT configuration: N-N; pair source set: screen_2
# CG9825 = conditions: MAPPIT configuration: N-C; pair source set: screen_4
# CG9133 = conditions: MAPPIT configuration: N-N; pair source set: screen_1
# GstT2 = conditions: MAPPIT configuration: N-N; pair source set: screen_1
# CG9040 = conditions: MAPPIT configuration: N-N; pair source set: Finley_Y2H
# 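Also: HEK293T cells with Epo stimulation, STAT-responsive firefly luciferase reporter, fold induction versus unstimulated cells divided by the larger fold induction of two negative controls lacking either bait or prey.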
binder,measurement,setting,value
sgg (protein) MSGRPRTSSFAEGNKQSPSLVLGGVKTCSRDGSKITTVVATPGQGTDRVQEVSYTDTKVIGNGSFGVVFQAKLCDTGELVAIKKVLQDRRFKNRELQIMRKLEHCNIVKLLYFFYSSGEKRDEVFLNLVLEYIPETVYKVARQYAKTKQTIPINFIRLYMYQLFRSLAYIHSLGICHRDIKPQNLLLDPETAVLKLCDFGSAKQLLHGEPNVSYICSRYYRAPELIFGAINYTTKIDVWSAGCVLAELLLGQPIFPGDSGVDQLVEVIKVLGTPTREQIREMNPNYTEFKFPQIKSHPWQKVFRIRTPTEAINLVSLLLEYTPSARITPLKACAHPFFDELRMEGNHTLPNGRDMPPLFNFTEHELSIQPSLVPQLLPKHLQNASGPGGNRPSAGGAASIAASGSTSVSSTGSGASVEGSAQPQSQGTAAAAGSGSGGATAGTGGASAGGPGSGNNSSSGGASGAPSAVAAGGANAAVAGGAGGGGGAGAATAAATATGAIGATNAGGANVTDS,MAPPIT interaction score,CG9676,0.279
Usp30 (protein) MESEKILMAAGVTVAAVVGAFVFWGPSGSRLRQRRGQIAGLHNFGLTCFLNTLLQAMAACPQFIAWLQLYNNASPDRKSLITSMLNTLEVVNGTHATLRGDPYSPGAVLRALNALGWVIPQEEHDAHELFHVLLTCLEEEAIRPQPLGCLSDALPTDNDDNSSLAGTATPVGGFRSFSSMAAGLGASQRIGDQPNRPSSAMLTDFLNMEYDESTSLQRLVRSEAHTPDSPASVCERDGNDRLGSVLLDAVSPGTPFGFPLVSNPDSLATPMLGGERSSRPRLPQSQQQQDEGLNRRVSSSCRSLERLHRGPGRVSIWSNMMPSQVAHPFQGAMGAQIVCNGCGSKSAVRYDKFDSITLNLPPQRRTGLSLGHLLSEYITSEDLSDVKCDSCNETTTHTKSVTFAKLPACLCIHVARTVWLPTGQVCKRKDYVHFPESLSMAPYSFVQPHLNSQAGTPWGSTMSLYSSSLPMNNGVGGGEGFGTMFPKNLYRLLAVVVHSGEANSGHFVTYRRGSLRNAHRWYYTSDTIVREVSIDEVLSVPAYLLFYDRGQQRQLNLR,MAPPIT interaction score,CROT,2.05
Vha14-1 (protein) MALHSAIKGKLISVIGDEDTCVGFLLGGVGEINKNRHPNFMVVDKNTAVSELEDCFKRFLKRDDIDIILINQNCAELIRHVIDAHTSPVPAVLEIPSKDHPYDASKDSILRRARGMFNPEDLVR,MAPPIT interaction score,CG8292,-0.0476
tap (protein) MAACYNAYSAGSQSFEFDEDDDDASFDSGYEKSFETEAQLSSRRRLDFGTPPTPAIPQPYSGGTWDAVPLSSPPAGFVGLLDTSSNHSTRSGRTLVEHLNSRATNGVFDPPLTSTPVKSPEDPNAPRPKRKYAVGKNRVTRSRSPTQVVKIKRFRRMKANDRERNRMHNLNDALEKLRVTLPSLPEETKLTKIEILRFAHNYIFALEQVLESGGSINLDLEKLQNFTLSGERITKELFDALFVNPQPYPLFGRMFPYGQGMAPLAQHQTAPASHAEQPPAMGGFQHGMDYPQQPPGFDFTGSMRFYHQQQQQPHQPHHLQPNPQQESSPQQFSQEKYDLFRGSFDAAANLHSTNLDSGIHQQSSFYSQTPPWKDYPEDQAHVHPVPHQHSYKNFAPQV,MAPPIT interaction score,CG8320,-0.175
Lasp (protein) MNKTCARCQKVVYPIEELKCLDKTWHKTCFKCTECGMTLNMKTYKGYNKMPYCEAHIPKAKATAIADTPELKRIAENTKIQSNVKYHADFEKAKGKFTQVADDPETLRIKQNTKHISNVAYHGDLEKKAAMEKQRGSAEVSDSSNESEYFSEQLAAEQFSQYAPTASPIPPAATTLHQQQQQLQHQQQQQYQQHQQQLQQQQHQHQHYLQQQQQTLPPPPIQHQQYNTAAITPTYQQLQQQQQQQQQQRAQQQQLHDPYAHYQQPQALRQQQQQQQQQQQQLLQQQAIKQASHLYPTATSQQQQMPPPQSPANPQQQALNSYNEMRSAILQNSHHPSGNSVDQYDQPQQQQHQPQQQSTNPTLVAAQQQQSHHSLLNNNASNGGISHSHHSNINNNGHGSQNQMLPPQMRRSAASVVAYDGNSKQQVAAGPGAAQNHLQQLYASPNYAAVTPSENSINVKQHASNGHMPNQQQQHVAGGSNIGKIADYDPLTDGPRVVPNAGRSSTTLVYSSEPRGNQGGNSVYPKRIGSVSDIDPANGIYGSLTAAEQAHQQQKHQQYYQQVQMMQQQEHPPQQQQMRQQPSYSSLQEKQSRQSTAMRVYRAIYDYEAQDVDEVSFREGDVIFEVESIDSGWMTGRVERTGKTGMLPANYVEQAVI,MAPPIT interaction score,CHES-1-like,0.887
same,MAPPIT interaction score,Mf,3.01
same,MAPPIT interaction score,mri,1.83
bol (protein) MHKIAAAPPPSATPGGGLETPLAAPKYGTLIPNRIFVGGISGDTTEADLTRVFSAYGTVKSTKIIVDRAGVSKGYGFVTFETEQEAQRLQADGECVVLRDRKLNIAPAIKKQPNPLQSIVATNGAVYYTTTPPAPISNIPMDQFAAAVYPPAAGVPAIYPPSAMQYQPFYQYYSVPMNVPTIWPQNYQENHSPLLHSPTSNPHSPHSQSHPQSPCWSIEDLRDTLPRV,MAPPIT interaction score,CG9106,3.9 (active)
to (protein) MFAIAFAVVLCLLVSVDAKFPEDPKPCKYGDGECIMKLCNTLFSENSAEGDPGLNLMQLDPLKVDRMVISQGESSSPVGITLTFTDNLLYGIKDQRIVKVKGFGRDLTAKHEVKIVTKTFSLVGPYNIQGKVLILPISGTGQSNMTMVNVRAIVSFSGKPLVKNGETYLDVTDLKITMKPESSHYHFSNLFNGDKALGDNMNVFLNENSEAIYKETAKAIDRSFGKLYLGVVKGVFSKLPYAKFFADES,MAPPIT interaction score,CG9825,0.062
Tollo (protein) MLATTHMLYVLIATCVIPIFGAALSKTVLYQAPDECRWSGGGEHDITLVCHLRTINSELENTNFSVIQPQNTVRLRLECNDALFFQSSLSPDSFRSLVELRDLTIEYCKLGNLTDGSFRGLQELRNLTIRTHNGDWSTMSLEMASNSFVEFRQLERLDLSLNNIWLIPDGMVCPLKSLQHLNASYNKIQDISNFYFSASLSSRKARVCGSTLQSLDLSANKMVSLPTAMLSALGRLTHLNMAKNSMSFLADRAFEGLLSLRVVDLSANRLTSLPPELFAETKQLQEIYLRNNSINVLAPGIFGELAELLVLDLASNELNSQWINAATFVGLKRLMMLDLSANKISRLEAHIFRPLASLQILKLEDNYIDQLPGGIFADLTNLHTLILSRNRISVIEQRTLQGLKNLLVLSLDFNRISRMDQRSLVNCSQLQDLHLNDNKLQAVPEALAHVQLLKTLDVGENMISQIENTSITQLESLYGLRMTENSLTHIRRGVFDRMSSLQILNLSQNKLKSIEAGSLQRNSQLQAIRLDGNQLKSIAGLFTELPNLVWLNISGNRLEKFDYSHIPIGLQWLDVRANRITQLGNYFEIESELSLSTFDASYNLLTEITASSIPNSVEVLYLNDNQISKIQPYTFFKKPNLTRVDLVRNRLTTLEPNALRLSPIAEDREIPEFYIGHNAYECDCNLDWLQKVNRESRTQPQLMDLDQIHCRLAYARGSSHVSLIEAKSDDFLCKYASHCFALCHCCDFQACDCKMECPDRCSCYHDQSWTSNVVDCSRASYEQTLPSHIPMDSTQLYLDGNNFRELQSHAFIGRKRLKVLHLNHSRIEVLHNRTFYGLLELEVLQLQSNQLKALNGNEFQGLDNLQELYLQHNAIATIDTLTFTHLYHLKILRLDHNAITSFAVWNFLPSYLNELRLASNPWTCSCEFIDKLRDYINRHEYVVDKLKMKCDVISGNSTQQMVIYPGSGEPASLPVVQCSQTLPLGLDNNFNYAEQAGGENASNATSTKMILNQPPKLDYIPILVAILTAFIFVMICISLVFIFRQEMRVWCHSRFGVRLFYNAQKDVDKNEREKLFDAFVSYSSKDELFVNEELAPMLEMGEHRYKLCLHQRDFPVGGYLPETIVQAIDSSRRTIMVVSENFIKSEWCRFEFKSAHQSVLRDRRRRLIVIVLGEVPQKELDPDLRLYLKTNTYLQWGDKLFWQKLRFALPDVSSSQRSNVAGQSCHVPINHASYHHHHHVHQQAMPLPHSVHHHQQQFMLPPPPQQPGSFRRQPSLHQQQQQQQQIRGNNNTTQQQQQQQAALLMGGGSVGGPAPQMIPLAGGIQQQSLPLPPNQQPTPASRNLHM,MAPPIT interaction score,CG9133,1.51
same,MAPPIT interaction score,GstT2,2.34
CG8306 (protein) MASSPITDFYAGRNVFITGATGFVGVTIVEKLLRDVPNVGTLYLLMRAKKGKSVQERLEELKKNSVFDKFKELQLQSRLSKIVPIEGDVGLEHLGISPKDRQTLIDNVNVVFHSAATLDFFQSLKETTNINLRGTRRVVELCQQIKNLDALVHVSSAYVNAYLTKVEEKLYPAPEDPEKIIQLSETLNDDALKELEPKLLKDHPNTYTFTKHLAEHEVANVASKFPCGIVRPSMITAAWKEPIPGWTISKNGPQGFFMGASKGVLRRLPLDPSIIMDYIPIDVVVNGIITTGYYVNSLQAKNGGRPADLQIFHLTSSTYKPFRFELMTDKINSYLHDYPLNSAVWYPNLRLVKSLWVFRLSAILFHFIPAIILDLVTKIGGGRPILVRLHKNVWNSLNTLEKFIFTEWHFDSKRLLALSKTLNIVDKKKFFIDIGELAWDEYFSNTILGVRQYLSKEPIKNLEKARRKDKILLGLHVALQLSFWYGVFKLIVCLTGISTAKAALVLPVLYYLFGLL,MAPPIT interaction score,CG9825,-0.0656
Bre1 (protein) MSKRSADDATGSSCLVAAAAAGQPPIKKVHFEPHLIGPVSTLEEMDIKVLEFQNKKLAQRIEQRMRTEAELRHRIEQLEKRQTQDDAVLNVVNRYWNQLNEDIRVLLQRFDAETADELENRNENEVTTSFLAQLSTWDKEELDEKLANRVQVSKRAVAKIVQVIDRLMQRNEKITHVLKGDSLASAGSGSGAGAGGEEEQQQASGDAETTTSSAGVHALEETLKQTHIEIMSENHKLQNLNTSLHEKFHTMSLKMKEYQDAHTAKETENAELKNQIDELQYDLEKIHCRNDKLENHLAEAIEKLKAYHQIYGDPNKSTNSAKTPTTTGSGGATTSVNSQLLEELQKELEEYRELANNRLQELDKLHATHRETLKEVEKLKMDIRQLPESVIVETTEYKCLQSQFSVLYNESMQIKTMLDETRNQLQTSKNQHLRQIEVMESEELIAQKKVRSEMIQMEDVLALIRKEYETLRIEFEQNMAANEQTAPINREMRHLITSLQNHNGQLKGEVQRYKRKYKDTSTDNLKLRQELADALATLEGNKLQAATGAAGEEIKQENSTGVKEENSNNVSASGQTNQTNSGNDTNVAIKEENHISAEDEADDEASGKDVKDGIKQEKLSSGDAAAAEKKDSPGPGNSTSSATNSVPVKNEKDSKDGVKGKDVKAVESETVRDLKAQLKKALNDQKEMKLLLDMYKGVSKDQRDKVQLMATEKKLRSEIEELRQQLKKLQESKREERKKLADEEALRKIKQLEEQKYELQKQMANHKPTDNSWGSGAPGTANYTRPFVGSHEEEALLNEMEVTGQAFEDMQEQNSRLIQQLREKDDANFKLMSERIKANQLHKLLREEKTVLEDQMATATTQIEAMHIVLRKLEEKERSLQATVASIEKELMLRQQAMEMHKRKAIESAQSAADLKLHLEKYHAQMKEAQQVVAEKTSSLEAEAYKTKRLQEELAQFKRKAERMKKMEMSGTTIDEVMIEEIREYKETLTCPSCKVKRKDAVLSKCFHVFCYDCLRTRYETRQRKCPKCNCAFGANDYHRLYLQ,MAPPIT interaction score,CG9040,-0.0702
